Sampled rows, rich in hits. Any-hit rate of the full collection: about 21%.
SARS PLpro yeast: inhibitors of SARS-CoV papain-like protease in yeast; Potency, µM (doses to about 32.9 µM), without a hit: at the highest dose activity, positive = growth rescue, most hits filed as activators; actives 0.19% (n = 330,000); S. cerevisiae expressing SARS-CoV PLpro, growth rescue; also: potency is read from the fitted curve at half-maximal effect; 0% is about no effect; nearly all actives have a fitted effect of over 55% in size
CHX counter: counter-screen for Shiga toxin inhibitors: cycloheximide protein synthesis inhibition; cell reporter, cycloheximide protein synthesis inhibition counterscreen; max response, %; actives 12% (n = 300,000); AID 2314; in the data active = max response mostly above about 13%, no sharp cut-off; inactive = mostly below about 14%; also: read at 38.3 µM for the half of the compounds with a filed dose; 0% is about no effect
NS1 function inh: influenza NS1 inhibition. AID 2326. actives 0.4% (n = 270,000). Potency, µM (titrated, usually from 46.1 µM), without a hit: at the top dose activity, positive = more growth; also: potency is read from the fitted curve at half-maximal effect; actives are rising curves; nearly all actives have a fitted effect of over 50% in size
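In this qHTS, NS1 from influenza A is expressed in budding yeast, where it slows growth. Cells are switched from glucose to 2% galactose medium (pH 6.0, -URA), treated with compound, and growth recovery is read at OD600.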
Shiga inhibitor: blocks Shiga toxin action in Vero cells; actives 9.2% (n = 290,000); inhibition, % at 38.7 µM; Vero cells, Shiga toxin protein synthesis inhibition reporter; in the data active = inhibition mostly above about 28%, no sharp cut-off; inactive = mostly below about 43%; also: 0% is about no effect
Pf growth 48h: inhibits P. falciparum growth in the first generation, 48 h. Potency, µM (series often up to 28.7 µM), inactives show at the top dose activity change, negative = inhibition, most hits filed as inhibitors. P. falciparum luciferase growth in erythrocytes, 48 h. actives 5.9% (n = 310,000); active = well fitted inhibition curve with a large enough effect; inconclusive = small, poorly fitted or top-dose-only effect, or another doubt; inactive = no such curve, though single readings can be large or run the other way; also: potency is read from the fitted curve at half-maximal effect; % is scaled to controls: 0 for no effect and ±100 for the full control effect
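In quantitative HTS format, infected erythrocytes bearing luciferase-reporter parasites were treated for a single generation at 37 C. Luminescence after adding detection reagent served as the growth measure.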
Pf growth 96h: P. falciparum growth inhibition at 96 hour, primary screen for plastid delayed-death inhibitors. P. falciparum luciferase reporter growth, 96 h. Potency, µM (top dose mostly 28.7 µM), for inactives: at the highest dose activity change, negative = inhibition, most hits filed as inhibitors. actives 6.9% (n = 320,000); active = well fitted inhibition curve with a large enough effect; inconclusive = small, poorly fitted or top-dose-only effect, or another doubt; inactive = no such curve, though single readings can be large or run the other way; also: potency is read from the fitted curve at half-maximal effect; % is scaled to controls: 0 for no effect and ±100 for the full control effect
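Plates of compound plus infected erythrocytes (2% hematocrit, 0.05% parasitemia final) incubate 96 hours, 37 C, 5% CO2. Detection reagent added; reduced luminescence from the parasites' luciferase reporter flags inhibition.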
Starred values were filed as active, the others as inactive; ? = inconclusive; · = no result given. Unless noted, calls follow the shape of the full dose curve.

SMILES	SARS PLpro yeast	CHX counter	NS1 function inh	Shiga inhibitor	Pf growth 48h	Pf growth 96h
CCCCCCCC[n+]1cccc2c3ccccc3ccc21	-31%	-6	·	-1	1.2µM*	32%
COc1ccc(Cl)cc1C(=O)Nc1nc2ccccc2[nH]1	-1%	-1	-35%	4	-48%	-42%
Cc1ccc2nc(NC(=O)c3ccc(N4C(=O)CCC4=O)cc3)sc2c1	0%	31*	·	51*	83%	?
CCn1c(O)c(/C=N/NC(=O)c2ccccc2)c(=O)n(CC)c1=S	1%	47*	-5%	52*	11%	46%
CCC(C)(C)NC(=S)Nc1ccc(-c2nc3ccc(C)cc3s2)cc1	3%	44*	13%	82*	204%	288%
O=C1c2ccc3c4c(ccc(c24)C(=O)N1CCCCO)C(=O)N(CCCCO)C3=O	8%	34*	·	72*	0.74µM*	-4%
COc1ccc(C2Nc3ccccc3C(=O)N2Cc2ccccc2)cc1COc1ccc(Cl)cc1Cl (configuration not stated)	-8%	·	·	·	1.7µM*	6%
O=C(N/N=C/c1oc(O)c2ccccc12)c1ccccc1	-7%	17	·	62*	46%	29%
COc1cc(OC)cc(C(=O)N[C@H](C(=O)OCC(=O)Nc2ccc3c(c2)OCO3)C(C)C)c1	-6%	·	·	·	·	·
Cc1csc2nc(O)c(C(=O)NC3CCCCC3C)c(=O)n12 (configuration not stated)	7%	·	·	·	7.4µM*	?
CN(C)S(=O)(=O)c1ccc(Cl)c(NC(=O)CN2CCN(Cc3ccc4c(c3)OCO4)CC2)c1	1%	-3	1%	-6	?	0%
O=C(COC(=O)c1ccccc1)Nc1ncc([N+](=O)[O-])s1	-41%	·	·	·	·	·
CCN(CC)CCCNc1nc2cc(OC)c(OC)cc2c2nc(-c3cccnc3)nn12	-2%	-7	-5%	-7	4.1µM*	·
C/C(=N\NS(=O)(=O)c1ccc(C)cc1)c1ccc(C)o1	1%	-2	4%	-9	3%	-9%
COc1ccc(Cl)cc1C(Nc1cccnc1)c1ccc2cccnc2c1O (configuration not stated)	-8%	1	-35%	-6	5.2µM*	?
Cc1ccc(NC(=O)N2CCCC(c3ccccc3)C2)cc1 (configuration not stated)	0%	22*	-6%	26	17%	4%
COc1ccc(-c2nc(NC(=O)CSc3nnc(C)s3)ns2)cc1	3%	34*	14%	33*	40%	152%
Cn1cc(/C=C(\NC(=O)c2ccccc2Cl)C(=O)NCCCN2CCOCC2)c2ccccc21	0%	1	-2%	6	?	10µM*
CN(C)S(=O)(=O)c1ccc(C(=O)Nc2ccc(CCC(=O)N3CCCC3)cc2)cc1	11%	-2	-5%	-4	?	-2%
CNC(=O)c1c[nH]c2ccc(S(=O)(=O)Nc3ccccc3F)cc2c1=O	-2%	0	8%	-3	-23%	?
Cc1cc[n+](-c2[nH]c(=O)sc2/C=N/N=C(\[O-])c2ccncc2)cc1	7%	-7	-4%	-4	13%	?
Cc1ccc(OCc2ccc(-c3ccccc3)cc2)c([N+](=O)[O-])n1	6%	25*	-21%	29	32%	19%
Cc1ccc(-c2nnc(N3CCCCC3)c3ccccc23)cc1S(=O)(=O)N(C)C	-2%	-1	-3%	36	?	?
Cc1cccc(N(CC(=O)NC2CCCCC2)C(=O)CCCC(=O)Nc2ccccn2)c1C	0%	1	0%	1	-25%	0%
CC(C)c1ccc(NC(=S)NNC(=O)C2CC2)cc1	1%	2	2%	13	7%	-12%
SMILES	SARS PLpro yeast	CHX counter	NS1 function inh	Shiga inhibitor	Pf growth 48h	Pf growth 96h
CCOC(=O)CC1COCCN1C(=O)c1cc(COc2ccc(F)cc2Cl)on1 (configuration not stated)	-5%	39*	-25%	61*	?	?
CCCCCCC(=O)Nc1ccc(Br)cn1	-1%	30*	-24%	50*	143%	3%
COc1ccc(S(=O)(=O)N2CCCCCC2)cc1C(=O)N(C)Cc1ccc(F)cc1	·	·	·	·	?	-7%
COc1cc(OC)c(CN2CCC(Cc3ccccc3)CC2)cc1Br	-3%	-1	13%	-3	-15%	198%
C=CCNC(=S)/N=c1\sccn1C	13%	15*	-93%	26	-15%	4%
COc1cccc(NC(=O)COc2ccccc2)c1	-4%	28*	-14%	·	75%	-8%
Cc1ccc(S(=O)(=O)N2CCC(C(=O)OCC(=O)NC(C)c3ccc(F)cc3)CC2)cc1C (configuration not stated)	-13%	·	·	·	-23%	14%
O=C1[C@H]2[C@@H](c3ccc(F)cc3)N3C(=O)N(c4cccc(F)c4)C(=O)[C@@]3(Cc3ccc(Cl)cc3)[C@H]2C(=O)N1C1CCCCC1	-1%	·	·	·	15µM*	8.3µM*
COc1cc(NS(=O)(=O)c2ccc([N+](=O)[O-])cc2)c2ncccc2c1	·	5	·	-11	·	·
CN(C)S(=O)(=O)c1cc(C(=O)OCCn2cnc3c2c(=O)n(C)c(=O)n3C)ccc1Cl	0%	6	·	-10	?	-17%
Cc1ccc(-c2nnc(Sc3nc4ccccc4o3)c3ccccc23)cc1	-4%	-4	·	-17	12µM*	4%
O=C(O)[C@@H]1CCCN1Cc1c[nH]c2ccccc12	·	·	-1%	·	·	·
CC(C)N(C(=O)COc1ccc(Br)cc1Cl)C(C)C	1%	-2	-51%	-16	-7%	?
COc1ccc(-c2nc(C)sc2CC(=O)O)cc1OC	1%	8	·	-15	-6%	34%
Nc1ccc(-c2cc(N)n(-c3ccccc3)n2)cc1	-4%	8	11%	10	6.6µM*	·
Clc1ccc(CNc2nc(CN3CCOCC3)nc3scc(-c4ccccc4)c23)cc1	5%	1	-33%	-2	?	3.7µM*
COc1ccc(NC(=O)c2cc(C)no2)cc1OC	0%	-4	-1%	-6	-4%	?
CSc1nnc(NC(=O)c2nc(S(=O)(=O)Cc3cccc(C)c3)ncc2Cl)s1	25%	62*	16%	104*	-32%	?

Screening results: PubChem, National Center for Advancing Translational Sciences (NCATS)
